The text below walks through data of paper PMC7826789 (International Journal of Molecular Sciences, 2021).

In experiment [1] the test system is FAK.
Experiment [2] concerns FER.
For experiment [3], the system named is FRK.
Experiment [4] concerns FGFR1.
For experiment [5], the system named is FLT3.
In experiment [6] the test system is GSG2.

Regarding `CCCNC(=O)c1ccc(Nc2ncc(C(F)(F)F)c(Nc3ccccc3C(C)=O)n2)c(Br)c1` [BI00801818], the Kinases covered entry in experiment [1] is recorded as “FAK”. With `CCc1cc(Nc2nccc(-c3c(-c4ccc(OC)c(C(=O)Nc5c(F)cccc5F)c4)nc4ccccn34)n2)c(OC)cc1N1CCC(N2CCN(S(C)(=O)=O)CC2)CC1` [GSK1904529], the Kinases covered result in experiment [2] is given as “FER”; in experiment [3], “FRK”.

For `CNC(=O)c1c(F)cccc1Nc1nc(Nc2cc3c(cc2OC)CCN3C(=O)CN(C)C)nc2[nH]ccc12` [GSK1838705], in experiment [2], the Kinases covered result is recorded as “FER”.

With `COc1cc(OC)cc(-c2cc3cnc(N)nc3nc2NC(=O)NC(C)(C)C)c1` [PFE-PKIS 3], the Kinases covered entry in experiment [4] was “FGFR1”.

For `COc1cc2c(cc1OC)C(=C(Nc1ccccc1)c1cccc(CN)c1)C(=O)N2` [BIBF0846CL], the Kinases covered result in experiment [5] is “FLT3”. Still for that read-out and setting: in the case of `Cn1ccc2ncnc(Oc3ccc(NC(=O)Nc4ccccc4)cc3)c21` [TPKI-69] it was “FLT3”.

In the case of `COc1cc(N2CCN(C)CC2)ccc1Nc1ncc2c(n1)N(C)c1ccccc1C(=O)N2` [XMD8-87], the Kinases covered entry in experiment [3] is reported as “FRK”. Regarding `c1ccc(-c2cc3ccncc3cc2OC2CCNCC2)cc1` [GSK1122999], the Kinases covered entry in experiment [6] is “GSG2”.
